# Data published in PMC5836133, “The intracellular immune receptor Rx1 regulates the DNA-binding activity of a Golden2-like transcription factor”.
# Over roughly 16,000 sequences, “e-score” has its median near -0.044; the highest 2% begin near 0.38. The list comes from a sample in which the highest values are over-represented; it also holds similar and randomly drawn sequences.
# Molecular target: T1, GST-NbGlk1(82-244) (Nicotiana benthamiana)
# T1 chain: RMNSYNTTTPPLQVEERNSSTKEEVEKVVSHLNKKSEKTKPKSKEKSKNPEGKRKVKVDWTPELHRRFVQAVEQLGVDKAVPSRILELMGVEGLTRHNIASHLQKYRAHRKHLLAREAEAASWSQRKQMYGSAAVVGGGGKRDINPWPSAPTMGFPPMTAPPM
# Assay: protein-binding microarray; NbGlk1 is a Golden2-like transcription factor of Nicotiana benthamiana; high values mean tight binding
# Conditions: protein: recombinant; tags: GST (pTH6838); dsDNA, one strand shown
row,Sequence,binding signal
1,AAATCAAG,0.318 ± 0.0251 E-score
2,ATTAAATC,0.217 ± 0.0673 E-score
3,AACGGAAT,0.285 ± 0.0635 E-score
4,ATCAGTAA,0.214 ± 0.0917 E-score
5,ATCCAATA,0.324 ± 0.0209 E-score
6,ATATAAGA,0.21 ± 0.0738 E-score
7,AAATCCGA,0.427 ± 0.0109 E-score
8,ATATTCGG,0.228 ± 0.0147 E-score
9,AGAAATAT,0.3621 ± 0.00196 E-score
10,ATCTCCGG,0.318 ± 0.0623 E-score
11,AATTTCAT,0.238 ± 0.0823 E-score
12,AGATTGCA,0.4641 ± 0.00231 E-score
13,ATTGTGTG,0.203 ± 0.0438 E-score
14,AACAAATC,0.302 ± 0.043 E-score
15,AATCTGAC,0.417 ± 0.0317 E-score
16,ATCTGATA,0.345 ± 0.00479 E-score
17,ACCGGAAT,0.243 ± 0.0509 E-score
18,ATATTCCG,0.36 ± 0.00732 E-score
19,ATCCGGAG,0.233 ± 0.0472 E-score
20,AGAATCTA,0.48 ± 0.00879 E-score
21,ATCTGCTG,0.291 ± 0.0162 E-score
22,AAATTGCG,0.262 ± 0.0556 E-score
23,AAAAGATT,0.388 ± 0.0102 E-score
24,AAATCCTT,0.392 ± 0.0185 E-score
25,AAAATCCC,0.41 ± 0.0189 E-score

row,Sequence,binding signal
1,ATCTATGA,0.247 ± 0.0113 E-score
2,ATCCCGAG,0.211 ± 0.027 E-score
3,AGTGGATA,0.257 ± 0.0756 E-score
4,CAGAATCG,0.33 ± 0.0217 E-score
5,AATCTCGC,0.411 ± 0.0281 E-score
6,AAGGATTC,0.3738 ± 0.00237 E-score
7,ATCCTTTA,0.274 ± 0.0111 E-score
8,AGTCAGAT,0.208 ± 0.0487 E-score
9,AATCCCCT,0.2621 ± 0.00234 E-score
10,ATATTTTA,0.311 ± 0.0242 E-score
11,AATCGCGA,0.376 ± 0.0188 E-score
12,ATTCGATC,0.207 ± 0.00438 E-score
13,AGAGATCT,0.411 ± 0.0152 E-score
14,AGATCCCG,0.32 ± 0.0375 E-score
15,ATCGCACA,0.256 ± 0.0485 E-score
16,ATCCGGAA,0.332 ± 0.0273 E-score
17,ATGATCTC,0.237 ± 0.0252 E-score
18,AAAGCGAT,0.215 ± 0.0733 E-score
19,ACAATCTA,0.3803 ± 0.00317 E-score
20,ATCCGGGG,0.279 ± 0.0126 E-score
21,ATTGCAAA,0.212 ± 0.0169 E-score
22,ATTCCAAG,0.205 ± 0.0718 E-score
23,AACGCAAT,0.344 ± 0.0179 E-score
24,AATCCAGA,0.349 ± 0.0199 E-score
25,AATGAATC,0.262 ± 0.0542 E-score

row,Sequence,binding signal
1,ATATTAAG,0.251 ± 0.0913 E-score
2,ATCTCAGC,0.22 ± 0.0276 E-score
3,ATATCGGA,0.369 ± 0.015 E-score
4,AGATTTCA,0.467 ± 0.0101 E-score
5,ATATGCAA,0.29 ± 0.0125 E-score
6,ATCTTTTG,0.24 ± 0.0872 E-score
7,ATACAGAA,0.221 ± 0.0562 E-score
8,AAATAATA,0.227 ± 0.0112 E-score
9,ATTTCCGC,0.333 ± 0.0224 E-score
10,AATCAAGT,0.233 ± 0.1 E-score
11,ATCTCTTG,0.379 ± 0.0245 E-score
12,AATCCAAT,0.408 ± 0.0114 E-score
13,CAATCCTA,0.288 ± 0.0058 E-score
14,ATTCTCGG,0.229 ± 0.0773 E-score
15,ATTTCGTA,0.399 ± 0.0199 E-score
16,AGAATCCG,0.4779 ± 0.0039 E-score
17,ACGAAATC,0.477 ± 0.0103 E-score
18,ATATCGCG,0.415 ± 0.00817 E-score
19,ACATATCC,0.214 ± 0.0275 E-score
20,AGCAGAAT,0.255 ± 0.0466 E-score
21,AATACGAT,0.294 ± 0.0273 E-score
22,CAAATCGA,0.28 ± 0.0483 E-score
23,ATACGAGA,0.231 ± 0.0125 E-score
24,ATTCCAAC,0.2142 ± 0.000545 E-score
25,ATCCCAGA,0.276 ± 0.00637 E-score

row,Sequence,binding signal
1,ACGGAATA,0.264 ± 0.0173 E-score
2,ATTCTTAG,0.253 ± 0.0124 E-score
3,CAAATCTA,0.412 ± 0.0148 E-score
4,AGACAATC,0.3189 ± 0.000404 E-score
5,ACAGTATA,0.203 ± 0.12 E-score
6,ATGATTGC,0.33 ± 0.019 E-score
7,AGACAGAT,0.222 ± 0.0932 E-score
8,AGATTTAG,0.276 ± 0.0684 E-score
9,AATGAGAT,0.312 ± 0.0605 E-score
10,ATATCCTC,0.402 ± 0.00645 E-score
11,ATCGCGTC,0.285 ± 0.0397 E-score
12,ATTGCATG,0.221 ± 0.0421 E-score
13,AATCCGGA,0.42 ± 0.0333 E-score
14,ATATTCAC,0.208 ± 0.132 E-score
15,AAGGATTG,0.247 ± 0.0253 E-score
16,AAGGATCT,0.335 ± 0.00404 E-score
17,CAAATTCG,0.213 ± 0.1 E-score
18,ATCGCGAC,0.287 ± 0.126 E-score
19,ATCTGGAG,0.225 ± 0.0674 E-score
20,AGGAATCC,0.422 ± 0.0123 E-score
21,AATCTCCT,0.4008 ± 0.00273 E-score
22,AAATCCCA,0.4 ± 0.00412 E-score
23,AGATTACG,0.484 ± 0.00516 E-score
24,ATTTGTTA,0.237 ± 0.0814 E-score
25,AATCTACT,0.406 ± 0.0108 E-score

row,Sequence,binding signal
1,AGATATGA,0.318 ± 0.00331 E-score
2,ACGCGGAT,0.235 ± 0.023 E-score
3,AATCGCAC,0.296 ± 0.0196 E-score
4,AGAGATCC,0.346 ± 0.0193 E-score
5,ATATCCAA,0.407 ± 0.00723 E-score
6,AATCGCCT,0.225 ± 0.129 E-score
7,AAATAGAT,0.264 ± 0.0472 E-score
8,ACAAATCT,0.374 ± 0.0338 E-score
9,ATCATGAA,0.215 ± 0.0159 E-score
10,ATCCGCAC,0.284 ± 0.0333 E-score
11,ATTACGCG,0.332 ± 0.0406 E-score
12,ATTTCTAC,0.285 ± 0.0555 E-score
13,ATTTCCCA,0.329 ± 0.00415 E-score
14,AATCAACG,0.247 ± 0.00961 E-score
15,AAAGATTT,0.427 ± 0.00822 E-score
16,ACGAATCT,0.403 ± 0.0288 E-score
17,AAATCTTC,0.446 ± 0.0208 E-score
18,AGTATCTG,0.339 ± 0.041 E-score
19,ATCCGTTA,0.315 ± 0.0322 E-score
20,AGATTCGA,0.389 ± 0.00837 E-score
21,AAATCGAA,0.329 ± 0.0505 E-score
22,AATCGCAA,0.359 ± 0.0518 E-score
23,ATCCTCCA,0.285 ± 0.089 E-score
24,AGATTCTG,0.4694 ± 0.00442 E-score
25,ATGGTATC,0.2 ± 0.0619 E-score

row,Sequence,binding signal
1,ATATCTCC,0.388 ± 0.0404 E-score
2,AATCCCAA,0.367 ± 0.00919 E-score
3,AGATTTAT,0.261 ± 0.0998 E-score
4,AAATATCT,0.407 ± 0.0254 E-score
5,ATTACTAG,0.207 ± 0.0664 E-score
6,AAATCTCT,0.392 ± 0.0226 E-score
7,ATCGTGGA,0.273 ± 0.0839 E-score
8,ATCCTGGC,0.244 ± 0.119 E-score
9,ATTCCACC,0.235 ± 0.0237 E-score
10,AATCCATA,0.3787 ± 0.000904 E-score
11,AAATCCCC,0.368 ± 0.0151 E-score
12,ATCGCGTG,0.304 ± 0.0178 E-score
13,ATCCGGCA,0.253 ± 0.0503 E-score
14,AATCGGCA,0.245 ± 0.0624 E-score
15,ATATTCTG,0.342 ± 0.04 E-score
16,ATTACACC,0.334 ± 0.0466 E-score
17,AAGATTCT,0.4522 ± 0.000701 E-score
18,CACGATTC,0.3711 ± 0.000458 E-score
19,ATCAGAAT,0.275 ± 0.0769 E-score
20,ATATCTAG,0.392 ± 0.0205 E-score
21,AGTATCCA,0.265 ± 0.00779 E-score
22,AGATCTCA,0.413 ± 0.0152 E-score
23,ATACAAAA,0.251 ± 0.0113 E-score
24,AATCAGCA,0.322 ± 0.0337 E-score
25,AACGCGAT,0.341 ± 0.0519 E-score

row,Sequence,binding signal
1,AGATACGA,0.332 ± 0.0469 E-score
2,ATTCCCAG,0.291 ± 0.0505 E-score
3,AAATTACA,0.281 ± 0.0554 E-score
4,ATTTTTAA,0.221 ± 0.0275 E-score
5,AGATCGTG,0.339 ± 0.0193 E-score
6,AAAGTAAT,0.215 ± 0.0195 E-score
7,AAATCGTT,0.248 ± 0.085 E-score
8,ATTGCGAC,0.346 ± 0.0296 E-score
9,AGATCTAA,0.303 ± 0.0304 E-score
10,CAGATCTA,0.249 ± 0.0194 E-score
11,AAAGTGAT,0.217 ± 0.169 E-score
12,AAAAATCT,0.4495 ± 0.00385 E-score
13,ACAGATAC,0.276 ± 0.00718 E-score
14,ACTGCGAT,0.208 ± 0.0497 E-score
15,AGGCGATC,0.3174 ± 0.0029 E-score
16,ATATCCCG,0.317 ± 0.0686 E-score
17,ATCTTAAA,0.272 ± 0.0208 E-score
18,ACTTGGAT,0.263 ± 0.0442 E-score
19,ATTTATTA,0.249 ± 0.00743 E-score
20,AAATTTCC,0.305 ± 0.0382 E-score
21,AATATATT,0.285 ± 0.0974 E-score
22,AGGATATC,0.469 ± 0.00696 E-score
